A selection: hits, their analogues and other compounds. The true share with any hit is near 2.4%.
TLR4 MyD88 comp: TLR4-MyD88 interaction inhibition in cells; inhibition, % at 8.4 µM; 0.18% of 200,000 active; AID 861; HeLa CL3-4 TLR4/MyD88 BLA complementation, FRET ratio; O00206+Q99836; in the data active means inhibition above about 25%
NOD2-RIPK2 inh: blocks binding of human NOD2 to RIPK2 | 0.38% of 360,000 active | O43353 | CHO BLA complementation NOD2-RIPK2, CCF4 ratio | inhibition, % at 4.98 µM; in the data active means inhibition above about 21%
Target sequence (O43353 whole entry, looked up): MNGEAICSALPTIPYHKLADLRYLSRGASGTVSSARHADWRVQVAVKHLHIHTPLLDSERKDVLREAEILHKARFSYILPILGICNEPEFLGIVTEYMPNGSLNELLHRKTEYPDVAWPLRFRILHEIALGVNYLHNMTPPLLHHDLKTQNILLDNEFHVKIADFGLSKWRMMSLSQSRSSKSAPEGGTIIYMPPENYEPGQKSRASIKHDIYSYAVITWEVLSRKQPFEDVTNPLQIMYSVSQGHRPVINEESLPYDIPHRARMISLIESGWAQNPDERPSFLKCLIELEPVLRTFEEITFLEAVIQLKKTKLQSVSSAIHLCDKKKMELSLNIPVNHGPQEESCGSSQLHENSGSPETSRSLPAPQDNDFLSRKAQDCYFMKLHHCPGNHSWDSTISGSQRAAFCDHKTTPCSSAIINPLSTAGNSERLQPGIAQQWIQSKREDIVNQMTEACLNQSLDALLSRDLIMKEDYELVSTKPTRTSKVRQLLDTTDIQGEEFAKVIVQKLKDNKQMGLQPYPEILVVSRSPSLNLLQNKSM
CRFR2-BP antag: blocks CRF-induced signaling of the CRF-BP/CRF-R2 complex; 0.59% of 350,000 active; inhibition, % at 11.8 µM; HEK293 CRF-R2/CRF-BP, CRF-induced calcium fluorescence;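 active means inhibition of the ligand-induced calcium signal above about 50% at the single tested concentration, limit read from the data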
m5-HT2A agonist: mouse HTR2A agonism via beta-arrestin recruitment; CHO-K1 mHTR2A beta-arrestin complementation, luminescence; percent of 30 µM serotonin response; activation, % at 7.6 µM; 0.66% of 360,000 active;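 active means activation above a run cutoff, the mean activation of all tested compounds plus 3 SD, cut at about 14% in these data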
TLR9-MyD88 block: TLR9-MyD88 interaction inhibition. CHO BLA complementation TLR9-MyD88, CCF4 FRET ratio. Q9NR96+Q99836. AID 504734. 0.21% of 340,000 active. inhibition, % at 4.98 µM;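 active means inhibition above the mean over all tested compounds plus 3 SD, cut at about 21% in these data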
ABHD5 PLIN5 PPI: inhibitors of human ABHD5-perilipin-5 interaction; AID 602281; inhibition, % at 4 µM; Split G. princeps luciferase complementation, luminescence, 4 h; 0.78% of 360,000 active; Q00G26+Q8WTS1;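 active means inhibition above the mean inhibition across every tested compound plus 3 SD, cut at about 22% in these data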
Large screens that a line does not name were inactive.

Cc1nc(-c2c(C(F)(F)F)noc2-c2ccc(O)cc2O)cs1	CRFR2-BP antag 54
O=C(Nc1cccc(S(=O)(=O)N2CCCCC2)c1)c1ccccc1NS(=O)(=O)c1ccc(F)cc1	CRFR2-BP antag 85
Cc1cccc(C)c1-n1nnnc1C1(C)CCC(=O)N1CCc1ccc(O)cc1 (stereo not drawn)	none (no result: TLR4 MyD88 comp, CRFR2-BP antag, TLR9-MyD88 block)
O=C(NCc1ccccn1)C1CCN(S(=O)(=O)c2cnc[nH]2)CC1	CRFR2-BP antag 62.6
O=c1cnn(Cc2ccc(F)cc2)c2ccccc12	none (no result: TLR4 MyD88 comp)
COc1ccc(/C=C2/CCCC(CN(C)C)C2=O)cc1 (stereo not drawn)	none (no result: TLR4 MyD88 comp)
COc1ccc(CNC(=O)C[C@H]2C[C@H](C(=O)N3CCCCC3)[C@@]3(C)c4[nH]c5cc(-c6ccco6)ccc5c4CCN3C2=O)cc1OC	none (no result: TLR4 MyD88 comp)
CCOc1ccc2nc(N(CCN(C)C)C(=O)c3cc4ccccc4cc3OC)sc2c1	none (no result: TLR4 MyD88 comp)
CCOC1=C2[C@H](c3ccccc3)N(S(=O)(=O)c3ccc(C)cc3)C(C(C)(C)C)[C@H]2C(C#N)(C#N)C(C#N)(C#N)C1 (stereo partly drawn)	none (no result: TLR4 MyD88 comp, CRFR2-BP antag, TLR9-MyD88 block)
Cc1nc2nc(SCC(=O)c3cccc([N+](=O)[O-])c3)[nH]c2cc1Br	CRFR2-BP antag 67.1
Cc1ccc(Sc2ccc(CO)cc2[N+](=O)[O-])cc1	CRFR2-BP antag 50.8
Cc1ccc(Cl)cc1N1CCN(C(=O)Cc2c(C(=O)O)[nH]c3ccc(Cl)cc23)CC1	CRFR2-BP antag 62
CCC1(CC)NC(=O)N(CC(=O)N2N=C(c3ccc(Cl)cc3)CC2c2ccco2)C1=O (stereo not drawn)	ABHD5 PLIN5 PPI 22.1
C[C@@H]1CCCCO[C@H](CN(C)C(=O)Cc2ccccc2)[C@@H](C)CN([C@H](C)CO)C(=O)c2cc(NC(=O)Nc3ccccc3)ccc2O1	none (no result: TLR4 MyD88 comp)
CCCCn1nnnc1C1(C)CCC(=O)N1CC1CCCCC1 (stereo not drawn)	none (no result: TLR4 MyD88 comp, CRFR2-BP antag, TLR9-MyD88 block)
CN(C(=O)CN1C(=O)S/C(=C\c2ccc(F)cc2)C1=O)C1CCS(=O)(=O)C1 (stereo not drawn)	none (no result: TLR4 MyD88 comp)
CCOc1cccc2sc(N(CCCN(C)C)C(=O)c3ccc(S(=O)(=O)N(CC)Cc4ccccc4)cc3)nc12	ABHD5 PLIN5 PPI 22.6 (no result: TLR4 MyD88 comp)
O=C(CN1CCN(C(=O)c2ccco2)CC1)Nc1c2c(nc3c1CCC3)CCCC2	CRFR2-BP antag 72
CCCc1cc(=O)[nH]c(SCC(=O)Nc2ccc(C)c(S(=O)(=O)N3CCCCC3)c2)n1	none (no result: TLR4 MyD88 comp)
CN1C(c2ccc(F)cc2)=CS/C1=C(/C#N)c1nnc(N2CCOCC2)n1-c1ccccc1	CRFR2-BP antag 95.5
CC(Sc1nnc(Cc2cccs2)n1C1CC1)C(=O)NC1CCS(=O)(=O)C1 (stereo not drawn)	CRFR2-BP antag 63.1 (no result: TLR4 MyD88 comp)
Cc1ccc(OCC(=O)N2CCN(c3nnc(-c4ccc(C)cc4)c4ccccc34)CC2)cc1	CRFR2-BP antag 67.6
CC(C)(C)c1ccc(C(=O)CS(=O)(=O)c2ccccc2)cc1	CRFR2-BP antag 77.4
CCN(CC)CCn1c(NC(=O)c2ccccc2O)nc2ccccc21	none (no result: TLR4 MyD88 comp)
CC(C)C[C@@H]1COc2cccc(N3CCC[C@@H]3CO)c2S(=O)(=O)N1	none (no result: TLR4 MyD88 comp, CRFR2-BP antag, TLR9-MyD88 block)
CCN(CC)S(=O)(=O)c1cccc(C(=O)Nc2ccc3c(c2)OCO3)c1	CRFR2-BP antag 55
CCCCOc1ccc2c(c1)/C(=C(\C(Cl)=C(Cl)Cl)[N+](=O)[O-])N2	CRFR2-BP antag 68
O=C(O)c1ccc(-c2ccc(/C=C3\NC(=O)N(Cc4ccc(Cl)cc4)C3=O)o2)cc1Cl	ABHD5 PLIN5 PPI 28
NC(=O)COC(=O)c1ccc(-c2ccc(O)cc2)cc1	CRFR2-BP antag 80 (no result: TLR4 MyD88 comp)
COC(=O)C1=C(C)Nc2sc(C(N)=O)c(N)c2C1c1ccncc1 (stereo not drawn)	none
COc1cccc(C2C=C(c3ccc(OC)cc3OC)Nc3nnnn32)c1 (stereo not drawn)	NOD2-RIPK2 inh 31, TLR9-MyD88 block 46
CCCN1CCN(C2CCCCC2NS(=O)(=O)c2ccc(Cl)cc2)CC1 (stereo not drawn)	CRFR2-BP antag 51 (no result: TLR4 MyD88 comp)
C[C@@H]1CCCCO[C@H](CN(C)C(=O)Nc2ccc3c(c2)OCO3)[C@H](C)CN([C@@H](C)CO)C(=O)c2cc(NS(=O)(=O)c3ccc(Cl)cc3)ccc2O1	none (no result: TLR4 MyD88 comp)
CCCCOc1ccc(OC(=O)Nc2cc(Cl)ccc2OC)cc1	CRFR2-BP antag 80.8 (no result: TLR4 MyD88 comp)
Cc1ccc(Cl)cc1N1CCN(C(=O)Cc2cn(C)c3ccccc23)CC1	none
CC(=O)N1CC2(CC(c3ccccc3C(F)(F)F)=NO2)CN1c1ccc(Cl)cc1 (stereo not drawn)	none (no result: TLR4 MyD88 comp)
O=C(O)CCC(=O)Nc1ccc(Br)c(Cl)c1	CRFR2-BP antag 67.5
CC(C)Oc1ccc(CN2CCC2(C)C(=O)Nc2cccc(Oc3ccccc3)c2)cc1 (stereo not drawn)	none (no result: TLR4 MyD88 comp, CRFR2-BP antag, TLR9-MyD88 block)
Cc1noc(C)c1COC(=O)c1cccc(S(=O)(=O)N2c3ccccc3CC2C)c1 (stereo not drawn)	CRFR2-BP antag 55.5
Oc1ccc(/C=N/n2c(-c3ccco3)csc2=Nc2cccnc2)c(O)c1	none
COc1ccc(CN2C(=O)C(CC(=O)NC3CC3)CC(C(=O)N(C)C)=C2C)cc1 (stereo not drawn)	none (no result: TLR4 MyD88 comp)
COc1ccc(NC(=O)Cn2c([N+](=O)[O-])cnc2C)c(OC)c1	none (no result: TLR4 MyD88 comp)
CCC(C)[C@H](NC(=O)[C@@H]1Cc2ccccc2CN1C(=O)OC(C)(C)C)C(=O)NCC1CCC(C(=O)O)CC1 (stereo partly drawn)	CRFR2-BP antag 80.8 (no result: TLR4 MyD88 comp)
O=C(Cc1ccccc1)N/N=C/c1ccc(-c2ccc([N+](=O)[O-])cc2)o1	none
CC(Sc1nnc(C2CC2)n1C1CC1)C(=O)NCc1cccs1 (stereo not drawn)	none (no result: TLR4 MyD88 comp)
Cc1ccc(S(=O)(=O)N(CC(=O)Nc2ccccc2C(=O)O)c2cccc(Cl)c2C)cc1	CRFR2-BP antag 50.3
CCC1CSC(Nc2ccc(C(=O)/C=C/c3ccc(OC)c(OC)c3)cc2)=N1 (stereo not drawn)	none
Nc1ccc(-c2nc3ccc(C(=O)O)cc3s2)cc1	none
Cc1sc2nc(SCC(=O)NCc3ccco3)n(-c3ccccc3)c(=O)c2c1C	none
COc1ccc(C2=Nc3ccccc3C2(O)CCN2C(=O)c3ccccc3C2=O)cc1 (stereo not drawn)	CRFR2-BP antag 67 (no result: TLR4 MyD88 comp)
CCOC1=C2CN(S(=O)(=O)c3ccc(C)cc3)C(c3cccc(Cl)c3)CC2NC(c2ccccc2)C1 (stereo not drawn)	none (no result: TLR4 MyD88 comp, CRFR2-BP antag, TLR9-MyD88 block)
O=C(Nc1cc(S(=O)(=O)N2CCCCC2)ccc1O)c1ccccc1NS(=O)(=O)c1ccc(F)c(F)c1	CRFR2-BP antag 81
CCOc1ccc(N2C(=O)CC(Sc3nc(C)cc(C)n3)C2=O)cc1 (stereo not drawn)	none
COC(=O)CCCNC(=O)CC1C(=O)NCCN1Cc1ccoc1 (stereo not drawn)	none
COc1ccc(NC(=O)NC(C)c2ccc3c(c2)OCO3)c(OC)c1 (stereo not drawn)	CRFR2-BP antag 62.9 (no result: TLR4 MyD88 comp)
